In all, about 5,600 compounds went through this assay and about 3,100 (55%) were called active. About 3% were inconclusive and are not listed. The set was probably picked from earlier hits. These entries were drawn from the full list. Values without a mark were called inactive.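 Rule for the calls: active = mean loss of cell viability signal at or above a set limit, and enough replicates individually reaching it; inconclusive = meets only the mean limit or only the replicate share; inactive = meets neither condition.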

A short description of this assay: viability loss of mouse 3T3 cells – cell-based, cherry-pick, single point, set 2, cytotoxicity control, confirmation (AID 651744).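 Note: 0% = median of neutral control wells and 100% = median of positive control wells.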 The settings on record: NIH/3T3 viability, CellTiter-Glo ATP luminescence, 90 h; at 24.9 µM; stronger effect = higher value. (In general: ATP-based viability assays read luminescence as a measure of living cells.)
Take `O=C(Cc1cccnc1)N1CCCCN2[C@@H](CO)[C@H](c3ccc(C#CC4CCCC4)cc3)[C@@H]2C1`: the inhibition is 105% (active).
For `COc1ccc(C#Cc2ccc([C@H]3[C@H](CO)N4CCCCN(C(=O)Cc5ccccc5)C[C@@H]34)cc2)cc1`, the inhibition was 106% (active).
Consider `O=C(Cc1ccccn1)N1CCCCN2[C@@H](CO)[C@@H](c3ccc(C#Cc4ccccc4)cc3)[C@@H]2C1`, for which the inhibition is 103% (active).
Consider `C/C=C/c1ccc([C@H]2[C@H](CO)N3CCCCN(C(=O)Cc4ccncc4)C[C@@H]23)cc1`, for which the inhibition was 3.85%.
Next, `COc1ccc(-c2ccc([C@H]3[C@H](CO)N4CCCCN(C(=O)Cc5ccncc5)C[C@@H]34)cc2)cc1`: 18.4%.

As a reminder, the inhibition is the relative decrease from the control value, in per cent.

(Values after PubChem BioAssay AID651744 (Broad Institute, 2012).)
